# Experimental data published in the supplement of paper PMC11417369.
# ± gives the standard deviation of the averaged measurements. In all, about 25,000 sequences were measured (“ln(normalized median fluorescence intensity)”: median about 10, highest 2% from about 12 on). For the sample, the highest values were picked, then their nearest neighbours and some sequences at random.
# System: PfAP2-G AP2 domain (GST-tagged)
# Assay: gcPBM binding intensity (ln(normalized median fluorescence intensity)); higher = stronger DNA binding
# Method in brief: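 The binding buffer was 1× PBS containing 1% milk, 0.2 mg/ml BSA, 0.5% salmon testes DNA and 0.03% Triton X-100. In it, GST-tagged P. falciparum DNA-binding domains expressed in E. coli were applied for 1 h to an Agilent 4 × 180k array of primer-extended double-stranded 36-bp intergenic genomic probes plus negative controls. Binding intensity, read with Alexa488 anti-GST antibody and a 488 nm scan, is the highest Masliner-normalised natural-log median intensity across replicate spots of either probe orientation.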
row,Sequence,gcPBM binding intensity (ln)
1,ATTTGTGTATATTAGAGTACATAAAATTAGAGGAAC [XGTACX_site1654],11.6 ± 0.92
2,TTCTTTTTAAATATACTAATTATGTATAAAACAGAA [GTGCAC_negctrl_site131],9.94 ± 0.23
3,CTATTTTTTGTATAAACATGCATATAGTAGATATGG [TGCATGCA_site670],10.1 ± 0.23
4,AAAAAAAATTAGGAAACATGCATGTCCCGATAAATA [TGCATGCA_site149],10.28 ± 0.049
5,ATTTATTTTCTGTGTACACATATGTTGGGTATTTTA [CACACA_site5902],11.7 ± 0.96
6,ATTTTATTTTTGTGCACACTGATAAATTGAAAAGAG [CACACA_site2948],10.8 ± 0.57
7,TATATATATATATTGACACACATGTATTTCAATATT [CACACA_site2832],10.1 ± 0.21
8,TATATATATATATATTGTACTTTATTTTATATATTC [XGTACX_site5697],11.2 ± 0.71
9,TTTTTTTTTTTTTGGGGTACATTTTAATTAATATTA [XGTACX_site4866],11.4 ± 0.86
10,TTAAGATGCATAAATACATGCAAAGTAAATAATTCT [TGCATGCA_site517],9.88 ± 0.014
11,ATAATTATAAAATAAACACACATATATATTTATATG [CACACA_site440],9.98 ± 0.16
12,TTATTAAAAATGGTATGTACGCACATAATATATATA [XGTACX_site3230],11.5 ± 0.71
13,TTTATACTTTCAAAATGTACATATATATATATATAT [XGTACX_site6241],11.1 ± 0.63
14,AGGCACGTGTTATATACACACATAATCAAATAAACT [CACACA_site7852],10 ± 0.11
15,AAGTTATTTATATATACACACAAATATAAATAATAT [CACACA_site1228],9.97 ± 0.014
16,TTTTTTTTTTTTTTTACACACACAAAATATTATATG [CACACA_site2471],9.99 ± 0.38
17,GTTTTTGAGTAGTACACACACAATAAGGATGGATTC [CACACA_site3192],11.5 ± 0.97
18,CTTTAAACCCTGAACACACACAAATACACCCAAAAA [CACACA_site4297],10.7 ± 0.54
19,AATGTGAAAACGTGTACACATTTTATTTAATTTATC [CACACA_site5966],11.6 ± 0.98
20,ATAAGAAAAAGACACACACACAAAAAAAAAAAAAAA [CACACA_site2828],9.95 ± 0.49
21,TCCTAATGCTACCACACACACAAAAACAAATAATAA [CACACA_site2610],10.5 ± 0.57
22,ATATATTAATAATTTTGTACGCATTTCCTTTTTATT [XGTACX_site1638],11.5 ± 1
23,AGATATATATTTTATTGTACACATTAAAGTATAAAA [XGTACX_site7194],11.5 ± 1.1

row,Sequence,gcPBM binding intensity (ln)
1,CGCATGCAATGTTAATGTACATATATATATATATGT [XGTACX_site3316],11.7 ± 0.64
2,TATTTTGAAAATAAAAGTACAAATTTTATATTTAAA [XGTACX_site3238],11.1 ± 0.83
3,TATAAAATATATATCTGTACGTATTTTATTTTTTAT [XGTACX_site6257],11.4 ± 0.88
4,TTATATATTTTTATGTGTACTTATATATATATATAT [XGTACX_site6211],11.7 ± 1.1
5,TTCATCTTAAAATTGGGTACATAACACAAAGTATAA [XGTACX_site1894],11.3 ± 0.93
6,CATACATTTAAAAAGTGTACGTATATGAAAAAAGGA [XGTACX_site6512],11.7 ± 1.1
7,GGTGATATAATATATACATGCACATATATATTATTA [TGCATGCA_site970],9.9 ± 0.042
8,TAAATACATAGATGTACACACATTACAGATGTACAT [CACACA_site4692],11.7 ± 0.98
9,ACATTTTTGGTTTTAGTGCAATATGAATTATTTTAT,10.12 ± 0.078
10,ACATATATATATATATATATATATATATTTATTTAT [CACACA_negctrl_site734],10.2 ± 0.39
11,TGATAACCTCACAAATGTACGTACGGGGCTAGCATT [XGTACX_site4157],11.4 ± 0.78
12,AGGCGTGAAATATACGTACACACATTATTTATATTT [CACACA_site2558],11.6 ± 1
13,GTCTGCATATGGATACGTACACATATATATTAATGT [XGTACX_site2260],11.7 ± 0.91
14,TATTTATATAGGTATACACACATACAAATATGTAAA [CACACA_site7705],10 ± 0.28
15,TTTTGTTTTGTTTTGTTTTGTTTTGTTTTATTTTAT [GTGCAC_negctrl_site383],9.86 ± 0.27
16,ATATATATACTGTGTACACAAATATATATTATATAT [CACACA_site6104],11.6 ± 0.84
17,TTATTAAAAATGTATTGTACAAATTTATTAGTAAAT [XGTACX_site4799],11 ± 0.52
18,TTTACATTTTAGGAAGTGCATATAATAAATACTATC,10.1 ± 0.2
19,TTATTTATATTTTTTTGTACACATATTGTATACATA [XGTACX_site1178],11.5 ± 0.86
20,AGTATAAAATAAATGTGTACACAAGAAAATATGTTA [XGTACX_site8381],11.8 ± 0.93
21,TTTCATAACAAAAAAGTGCAAAATAGCACGAACATT [GTGCAC_site9703],10.3 ± 0.16
22,CAACATTTGATAAACACACAGAAGTATAAATATATA [CACACA_site2365],10.24 ± 0.035
23,TTATTATAAAAATGTAGTACAATACTTTTTTTTTTT [XGTACX_site732],11.7 ± 0.84

row,Sequence,gcPBM binding intensity (ln)
1,TAAAACATATATACAAGTACACAAAGGATATATATA [XGTACX_site3710],11.4 ± 0.95
2,ATATATATTTATAGGTGTACAAAATACTATTTTAGG [XGTACX_site8499],11.3 ± 0.82
3,TGAAAAATAAATAAATGTACATATATATATATATAC [XGTACX_site7310],10.9 ± 0.49
4,ATAATTATCATAGGATGTACATATTTATTTTGTATA [XGTACX_site7797],11.2 ± 0.67
5,CTTTTAATTATAAAATGTACTTAAAAATAATAATAC [XGTACX_site635],11.1 ± 0.88
6,CTTTAACCTTTTTATTGTACTTTTAATATTTTAAAA [XGTACX_site4457],11.4 ± 0.86
7,TTTTTTTTTTTTTTGTGTACATATAATGCACATTAT [XGTACX_site6505],11.4 ± 1
8,ATCTAATAAAAATACACACACATATGATTTGTGAAT [CACACA_site1867],10.1 ± 0.28
9,ATTTAAGGGGTGTATGCACACGACTATTCCGTATGA [CACACA_site4738],10.23 ± 0.092
10,TTTTTTTGCGCGGGAAGAATAAAATTTATAGAATAT [TGCATGCA_negctrl_site306],10.4 ± 0.36
11,ATAAATAATATAAATACACACTAAAAAAGATATATA [CACACA_site6397],10.01 ± 0.014
12,AAAAAAAAAAAAAAAAGTACATATGCTCAAGAGATG [XGTACX_site3783],11.5 ± 0.82
13,AAAAAGAAAAAAGAAAGTACAAATATACACATTTTT [XGTACX_site3343],10.9 ± 0.54
14,AAATTACTTTCACAGTGTACTTGGAAAAAAAAAAGA [XGTACX_site1046],11.3 ± 0.8
15,TTAAAAATTATGGATACACACATATATATATATATT [CACACA_site2383],10.2 ± 0.2
16,AAAAAAATAATAAAATGTACAAATAAACACATAAAG [XGTACX_site5102],10.8 ± 0.39
17,ACATAAGAACATATTTGTACGTATATAAATTAAATA [XGTACX_site6127],11.4 ± 0.79
18,AATTTTTTAAATGTGTGTACATATTATTTAAATAAT [XGTACX_site5967],11.5 ± 0.73
19,TTGTTATATTACAGTAGTACATTTAAAATCTACTAC [XGTACX_site2620],11.4 ± 0.93
20,AAAAAAAAATGTCATGGTACACAATTTTTTCTTTTT [XGTACX_site4505],11 ± 0.56
21,AATAATACACAATTTTGTACGTATTTAAAATATATT [XGTACX_site45],11.3 ± 0.87
22,AAATATTTTGCATACACATGCAAATATTTTTTACAT [TGCATGCA_site554],9.8 ± 0.11
23,ATAAATGAAAAAAAGCGTACATATAAAAAAATATAT [XGTACX_site5063],11.6 ± 1

row,Sequence,gcPBM binding intensity (ln)
1,ATAATATATATATATATATTATCAAATATATATATA [GTGCAC_negctrl_site346],9.55 ± 0.23
2,GAATGGACGTTAGGGGGTACGTATAAAATTTATCAA [XGTACX_site683],11.7 ± 0.81
3,ATATAAAAAAATTGCACACATAAATATATACATATA [CACACA_site1218],10.12 ± 0.064
4,ATATTATTTTAAAGTACACACATATATTAAGATATA [CACACA_site5306],11.4 ± 1
5,TATATACAATATAGGTGTACATTTTTTTATCTATTT [XGTACX_site8431],11.3 ± 0.69
6,TTTGAAATAAAAAGGTGTACACTCGATTAATAAATA [XGTACX_site6943],11.8 ± 0.98
7,GTGTAATATGAAATGTGTACACACGCACACACAAAA [XGTACX_site6180],11.7 ± 1.1
8,TTATTTTTAACGTACGCACACATATAAATATATTTA [CACACA_site1976],11.5 ± 0.97
9,TATCATATATGAAGGTGTACGATTTATTATATAAAT [XGTACX_site7010],11.4 ± 0.95
10,TTATGTTCTTTAAAACCACACACCCCCCAACCCCCC [CACACA_site8742],11.6 ± 0.87
11,TGTAATATGAAATGTGTACACACGCACCCACAAAAA [CACACA_site8948],11.6 ± 1
12,TATATATATATAATGTGTACATACTAAATAGAGGAC [XGTACX_site4153],11.7 ± 1.1
13,ATATAATGAAGTGAATGTACATATAAAATGTAAAAA [XGTACX_site8052],11.1 ± 0.43
14,ATTTTTTTATTTTTGTGTACTTATAAGAATATTAAT [XGTACX_site4850],11.7 ± 1.1
15,TGAAATTTATAATAGTGTACAAAGAAAAAAAAAAAA [XGTACX_site4965],11 ± 0.78
16,AGTTATTTTAAATGTAGTACACAAAAGAAATATTAA [XGTACX_site4092],11.6 ± 0.94
17,AAAAAATATTTTTACAGTACATATATATAAAATGTT [XGTACX_site3215],10.9 ± 0.58
18,CAAACCCACCAACACACACACACAAAAATGATTAAA [CACACA_site2432],10.2 ± 0.35
19,TATATATATATATATGTACACACATATATACCTTTC [CACACA_site8854],11.3 ± 0.71
20,TATGTGCATATAAACTCACACATTGTATATTACATG [CACACA_site6106],10.14 ± 0.035
